Results as given in article PMC12864922, “TDP-43 directly inhibits mRNA accumulation in neurites through modulation of mRNA stability”.
The full ranking holds about 9,900 sequences; the median of “r (bound/input frequency ratio)” is about 0.7, and the highest 2% start at about 6.5. The full list was thinned out, with the highest values kept by preference.

B1: ENSMUSG00000029636.441|Wasf3 (ssRNA)
RNA: GGGAGUUCUACAGUCCGACGAUCGCUUCGAUAUCCGCAUGCUAGUGGAUGGUUGAGUGGGUGGAUUCAUGAUGGAUGGAUGGAUGGAUGGAUGGAUGGAUGGAUGGAUGAGUGGAUGGAUAAUAGGUUGAUGGGUGGAUAGGUAGAUGAGUGAAUAGAUAGAUAUAGAUCAGUGGGAGGAUUGGAAAGUAGGUGAAUGAAUGGAUGGCAGAUAGAUGGAUCAAUUACAGAUGGAUGGAUGCAUGGAAUAGAUAGGUGGAUGGGUGGUGGCUAGAAGGUGCCUGAGUCUGCACAUCACUGCACUCUCUUGCGGUCGCACUAGUGUGGAAUUCUCGGGUGUCAAGG
B2: ENSMUSG00000029636.449|Wasf3 (ssRNA)
RNA: GGGAGUUCUACAGUCCGACGAUCGCUUCGAUAUCCGCAUGCUAUGGAUGGAUGGAUGGAUGAGUGGAUGGAUAAUAGGUUGAUGGGUGGAUAGGUAGAUGAGUGAAUAGAUAGAUAUAGAUCAGUGGGAGGAUUGGAAAGUAGGUGAAUGAAUGGAUGGCAGAUAGAUGGAUCAAUUACAGAUGGAUGGAUGCAUGGAAUAGAUAGGUGGAUGGGUGGUGGCUAGAAGGUGCCUGAGUCUGCACAUCACUGCACUGAGAAGGCAAAUGAGUACAUUAUACUAUUAGCACCAAACCCCAAGCUUCUCUUGCGGUCGCACUAGUGUGGAAUUCUCGGGUGUCAAGG
B3: ENSMUSG00000029636.444|Wasf3 (ssRNA)
RNA: GGGAGUUCUACAGUCCGACGAUCGCUUCGAUAUCCGCAUGCUAGGAUUCAUGAUGGAUGGAUGGAUGGAUGGAUGGAUGGAUGGAUGGAUGAGUGGAUGGAUAAUAGGUUGAUGGGUGGAUAGGUAGAUGAGUGAAUAGAUAGAUAUAGAUCAGUGGGAGGAUUGGAAAGUAGGUGAAUGAAUGGAUGGCAGAUAGAUGGAUCAAUUACAGAUGGAUGGAUGCAUGGAAUAGAUAGGUGGAUGGGUGGUGGCUAGAAGGUGCCUGAGUCUGCACAUCACUGCACUGAGAAGGCAAAUGAGUACCUCUUGCGGUCGCACUAGUGUGGAAUUCUCGGGUGUCAAGG
B4: ENSMUSG00000029636.446|Wasf3 (ssRNA)
RNA: GGGAGUUCUACAGUCCGACGAUCGCUUCGAUAUCCGCAUGCUAGAUGGAUGGAUGGAUGGAUGGAUGGAUGGAUGGAUGAGUGGAUGGAUAAUAGGUUGAUGGGUGGAUAGGUAGAUGAGUGAAUAGAUAGAUAUAGAUCAGUGGGAGGAUUGGAAAGUAGGUGAAUGAAUGGAUGGCAGAUAGAUGGAUCAAUUACAGAUGGAUGGAUGCAUGGAAUAGAUAGGUGGAUGGGUGGUGGCUAGAAGGUGCCUGAGUCUGCACAUCACUGCACUGAGAAGGCAAAUGAGUACAUUAUACUAUUACUCUUGCGGUCGCACUAGUGUGGAAUUCUCGGGUGUCAAGG
B5: ENSMUSG00000029636.445|Wasf3 (ssRNA)
RNA: GGGAGUUCUACAGUCCGACGAUCGCUUCGAUAUCCGCAUGCUAAUGAUGGAUGGAUGGAUGGAUGGAUGGAUGGAUGGAUGGAUGAGUGGAUGGAUAAUAGGUUGAUGGGUGGAUAGGUAGAUGAGUGAAUAGAUAGAUAUAGAUCAGUGGGAGGAUUGGAAAGUAGGUGAAUGAAUGGAUGGCAGAUAGAUGGAUCAAUUACAGAUGGAUGGAUGCAUGGAAUAGAUAGGUGGAUGGGUGGUGGCUAGAAGGUGCCUGAGUCUGCACAUCACUGCACUGAGAAGGCAAAUGAGUACAUUAUACUCUUGCGGUCGCACUAGUGUGGAAUUCUCGGGUGUCAAGG
B6: ENSMUSG00000029636.440|Wasf3 (ssRNA)
RNA: GGGAGUUCUACAGUCCGACGAUCGCUUCGAUAUCCGCAUGCUAUAGGUGGUGGAUGGUUGAGUGGGUGGAUUCAUGAUGGAUGGAUGGAUGGAUGGAUGGAUGGAUGGAUGGAUGAGUGGAUGGAUAAUAGGUUGAUGGGUGGAUAGGUAGAUGAGUGAAUAGAUAGAUAUAGAUCAGUGGGAGGAUUGGAAAGUAGGUGAAUGAAUGGAUGGCAGAUAGAUGGAUCAAUUACAGAUGGAUGGAUGCAUGGAAUAGAUAGGUGGAUGGGUGGUGGCUAGAAGGUGCCUGAGUCUGCACAUCACCUCUUGCGGUCGCACUAGUGUGGAAUUCUCGGGUGUCAAGG
B7: ENSMUSG00000029636.439|Wasf3 (ssRNA)
RNA: GGGAGUUCUACAGUCCGACGAUCGCUUCGAUAUCCGCAUGCUAGGAUGAUAGGUGGUGGAUGGUUGAGUGGGUGGAUUCAUGAUGGAUGGAUGGAUGGAUGGAUGGAUGGAUGGAUGGAUGAGUGGAUGGAUAAUAGGUUGAUGGGUGGAUAGGUAGAUGAGUGAAUAGAUAGAUAUAGAUCAGUGGGAGGAUUGGAAAGUAGGUGAAUGAAUGGAUGGCAGAUAGAUGGAUCAAUUACAGAUGGAUGGAUGCAUGGAAUAGAUAGGUGGAUGGGUGGUGGCUAGAAGGUGCCUGAGUCUGCACUCUUGCGGUCGCACUAGUGUGGAAUUCUCGGGUGUCAAGG
B8: ENSMUSG00000029636.442|Wasf3 (ssRNA)
RNA: GGGAGUUCUACAGUCCGACGAUCGCUUCGAUAUCCGCAUGCUAGGUUGAGUGGGUGGAUUCAUGAUGGAUGGAUGGAUGGAUGGAUGGAUGGAUGGAUGGAUGAGUGGAUGGAUAAUAGGUUGAUGGGUGGAUAGGUAGAUGAGUGAAUAGAUAGAUAUAGAUCAGUGGGAGGAUUGGAAAGUAGGUGAAUGAAUGGAUGGCAGAUAGAUGGAUCAAUUACAGAUGGAUGGAUGCAUGGAAUAGAUAGGUGGAUGGGUGGUGGCUAGAAGGUGCCUGAGUCUGCACAUCACUGCACUGAGAAGCUCUUGCGGUCGCACUAGUGUGGAAUUCUCGGGUGUCAAGG
B9: ENSMUSG00000029636.443|Wasf3 (ssRNA)
RNA: GGGAGUUCUACAGUCCGACGAUCGCUUCGAUAUCCGCAUGCUAGUGGGUGGAUUCAUGAUGGAUGGAUGGAUGGAUGGAUGGAUGGAUGGAUGGAUGAGUGGAUGGAUAAUAGGUUGAUGGGUGGAUAGGUAGAUGAGUGAAUAGAUAGAUAUAGAUCAGUGGGAGGAUUGGAAAGUAGGUGAAUGAAUGGAUGGCAGAUAGAUGGAUCAAUUACAGAUGGAUGGAUGCAUGGAAUAGAUAGGUGGAUGGGUGGUGGCUAGAAGGUGCCUGAGUCUGCACAUCACUGCACUGAGAAGGCAAAUCUCUUGCGGUCGCACUAGUGUGGAAUUCUCGGGUGUCAAGG
B10: ENSMUSG00000029636.450|Wasf3 (ssRNA)
RNA: GGGAGUUCUACAGUCCGACGAUCGCUUCGAUAUCCGCAUGCUAGAUGGAUGGAUGAGUGGAUGGAUAAUAGGUUGAUGGGUGGAUAGGUAGAUGAGUGAAUAGAUAGAUAUAGAUCAGUGGGAGGAUUGGAAAGUAGGUGAAUGAAUGGAUGGCAGAUAGAUGGAUCAAUUACAGAUGGAUGGAUGCAUGGAAUAGAUAGGUGGAUGGGUGGUGGCUAGAAGGUGCCUGAGUCUGCACAUCACUGCACUGAGAAGGCAAAUGAGUACAUUAUACUAUUAGCACCAAACCCCAAGCUUCAGUAUCUCUUGCGGUCGCACUAGUGUGGAAUUCUCGGGUGUCAAGG

Target: TDP-43 (Homo sapiens, UniProt Q13148 1-414)
Test: RNA Bind-n-Seq with designed 260-mer pool; 25 mM Tris-HCl, 150 mM KCl, 3 mM MgCl2, BSA (printed 500 mg/mL), 20 units/mL SUPERase IN; pH not stated; 500 nM RNA pool, 1 h, 4 C; TDP-43 5, 50, 500 nM; high values mean tight binding
Conditions: protein: recombinant; tags: SBP (GST cleaved off with PreScission; pGEX-GST-SBP)
Method in brief: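 Streptavidin beads captured recombinant SBP-tagged TDP-43 at 5, 50 or 500 nM, and the beads were incubated for 1 h at 4 °C with 500 nM of an in vitro-transcribed pool of 260-nt 3′ UTR oligos in 25 mM Tris-HCl, 150 mM KCl, 3 mM MgCl2, BSA and SUPERase IN. After washing, bound RNA was eluted with biotin, reverse transcribed, PCR-amplified and sequenced. Binding is reported as R, the mapped-read-normalized abundance of each oligo in the bound sample divided by its abundance in the input. Two independent protein batches served as duplicates.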

Chain of TDP-43 (Q13148 whole entry): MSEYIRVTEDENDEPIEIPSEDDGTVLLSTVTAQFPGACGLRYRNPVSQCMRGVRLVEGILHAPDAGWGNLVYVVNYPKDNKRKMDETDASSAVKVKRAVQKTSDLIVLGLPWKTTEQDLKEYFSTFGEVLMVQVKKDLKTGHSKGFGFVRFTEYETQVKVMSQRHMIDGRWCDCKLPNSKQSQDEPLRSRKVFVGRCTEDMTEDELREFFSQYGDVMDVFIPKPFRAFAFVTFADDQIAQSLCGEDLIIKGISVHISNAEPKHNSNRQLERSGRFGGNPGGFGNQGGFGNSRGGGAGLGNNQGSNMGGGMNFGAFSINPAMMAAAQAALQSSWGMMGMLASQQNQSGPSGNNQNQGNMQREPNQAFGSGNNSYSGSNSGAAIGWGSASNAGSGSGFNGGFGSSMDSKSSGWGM

Binder	binding signal
B1	7.11 R (bound/input frequency ratio)
B2	6.51 R (bound/input frequency ratio)
B3	4.6 R (bound/input frequency ratio)
B4	4.56 R (bound/input frequency ratio)
B5	5.13 R (bound/input frequency ratio)
B6	7.49 R (bound/input frequency ratio)
B7	5.9 R (bound/input frequency ratio)
B8	5.86 R (bound/input frequency ratio)
B9	5.07 R (bound/input frequency ratio)
B10	6.13 R (bound/input frequency ratio)
